Source: PubChem BioAssay AID1159580 (chemical genetic matrix, 2015)
Screen size: about 5,500 compounds; about 2,000 (36%) were called active. Roughly 18% stayed inconclusive and do not appear here. Rule as the data show it: active = normalized growth mostly below about 0.91 (no sharp cut-off); inconclusive = no clear call, values can overlap the other calls; inactive = mostly above about 0.92. This is one part of the list.

Test: chemical genetic growth profiling, strain panel (AID 1159580);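 also: tested at 20 µM; growth read once vehicle control cultures reached saturation at 30 °C; 1 = growth at the plate median or of vehicle wells; lower values mean less growth of the strain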
Conditions: growth OD

Measured: normalized growth

CCCCC(=O)O[C@]1(C(=O)CO)[C@@H](C)CC2C3CCC4=CC(=O)C=C[C@]4(C)[C@@]3(F)C(O)C[C@@]21C (some centres undefined)
inactive: S. cerevisiae deletion strains, locus YKL009W, strain mrt4, active compounds read low 0.969 | S. cerevisiae deletion strains, locus YKL068W, active compounds read low 0.991 | S. cerevisiae deletion strains, locus YKL085W, strain MDH1 (second series), active compounds read low 0.987 | S. cerevisiae deletion strains, locus YKL085W, strain MDH1, active compounds read low 0.987 | S. cerevisiae deletion strains, locus YKL160W, strain elf1, active compounds read low 0.958 | S. cerevisiae deletion strains, locus YKL190W, strain CNB1, active compounds read low 0.999 | S. cerevisiae deletion strains, locus YKR001C, strain vps1, active compounds read low 0.972 | S. cerevisiae deletion strains, locus YKR026C, strain gcn3, active compounds read low 0.97 | S. cerevisiae deletion strains, locus YKR091W, strain srl3, active compounds read low 0.986 | S. cerevisiae deletion strains, locus YLL001W, strain dnm1, active compounds read low 0.919 | S. cerevisiae deletion strains, locus YLL026W, active compounds read low 0.964 | S. cerevisiae deletion strains, locus YLL041C, strain sdh2, active compounds read low 0.991 | S. cerevisiae deletion strains, locus YLR027C, strain aat2, active compounds read low 0.977 | S. cerevisiae deletion strains, locus YLR039C, strain RIC1, active compounds read low 1.07 | S. cerevisiae deletion strains, locus YLR058C, strain SHM2, active compounds read low 0.95 | S. cerevisiae deletion strains, locus YLR102C, strain apc9, active compounds read low 1 | S. cerevisiae deletion strains, locus YLR113W, strain HOG1, active compounds read low 0.956 | S. cerevisiae deletion strains, locus YLR221C, strain rsa3, active compounds read low 0.993 | S. cerevisiae deletion strains, locus YLR258W, strain gsy2, active compounds read low 0.99 | S. cerevisiae deletion strains, locus YLR262C, strain YPT6 (second series), active compounds read low 0.948 | S. cerevisiae deletion strains, locus YLR262C, strain YPT6, active compounds read low 1.01 | S. cerevisiae deletion strains, locus YLR268W, strain sec22, active compounds read low 0.96 | S. cerevisiae deletion strains, locus YLR320W, strain mms22, active compounds read low 0.996 | S. cerevisiae deletion strains, locus YLR330W, strain CHS5, active compounds read low 0.99 | S. cerevisiae deletion strains, locus YLR342W, strain FKS1 (second series), active compounds read low 1 | S. cerevisiae deletion strains, locus YLR342W, strain FKS1, active compounds read low 0.973 | S. cerevisiae deletion strains, locus YLR357W, strain rsc2, active compounds read low 1 | S. cerevisiae deletion strains, locus YLR370C, strain arc18, active compounds read low 0.977 | S. cerevisiae deletion strains, locus YLR371W, strain rom2, active compounds read low 0.984 | S. cerevisiae deletion strains, locus YLR384C, strain iki3, active compounds read low 0.963 | S. cerevisiae deletion strains, locus YLR418C, strain cdc73, active compounds read low 0.973 | S. cerevisiae deletion strains, locus YML016C, strain PPZ1, active compounds read low 0.987 | S. cerevisiae deletion strains, locus YML032C, strain rad52, active compounds read low 1 | S. cerevisiae deletion strains, locus YML120C, strain ndi1, active compounds read low 0.998 | S. cerevisiae deletion strains, locus YML124C, strain tub3, active compounds read low 1.01 | S. cerevisiae deletion strains, locus YMR058W, strain fet3, active compounds read low 0.981 | S. cerevisiae deletion strains, locus YMR078C, strain ctf18, active compounds read low 0.98 | S. cerevisiae deletion strains, locus YMR125W, strain sto1, active compounds read low 0.99 | S. cerevisiae deletion strains, locus YMR129W, active compounds read low 0.988 | S. cerevisiae deletion strains, locus YMR205C, strain PFK2, active compounds read low 0.984 | S. cerevisiae deletion strains, locus YMR223W, strain ubp8, active compounds read low 0.974 | S. cerevisiae deletion strains, locus YMR231W, strain pep5, active compounds read low 0.979 | S. cerevisiae deletion strains, locus YMR307W, strain GAS1, active compounds read low 0.968 | S. cerevisiae deletion strains, locus YNL067W, strain RPL9B, active compounds read low 0.964 | S. cerevisiae deletion strains, locus YNL071W, strain lat1, active compounds read low 0.918 | S. cerevisiae deletion strains, locus YNL128W, strain TEP1, active compounds read low 0.968 | S. cerevisiae deletion strains, locus YNL153C, strain GIM3, active compounds read low 0.923 | S. cerevisiae deletion strains, locus YNL183C, strain NPR1, active compounds read low 0.933 | S. cerevisiae deletion strains, locus YNL209W, strain ssb2, active compounds read low 0.975 | S. cerevisiae deletion strains, locus YNL233W, strain BNI4, active compounds read low 0.963 | S. cerevisiae deletion strains, locus YNL248C, strain rpa49, active compounds read low 0.967 | S. cerevisiae deletion strains, locus YNL250W, strain rad50, active compounds read low 0.978 | S. cerevisiae deletion strains, locus YNL271C, strain bni1, active compounds read low 0.971 | S. cerevisiae deletion strains, locus YNL298W, strain CLA4, active compounds read low 0.977 | S. cerevisiae deletion strains, locus YNL307C, strain MCK1, active compounds read low 0.979 | S. cerevisiae deletion strains, locus YNL322C, strain KRE1 (second series), active compounds read low 0.954 | S. cerevisiae deletion strains, locus YNR049C, strain mso1, active compounds read low 0.983 | S. cerevisiae deletion strains, locus YNR052C, strain pop2, active compounds read low 0.979 | S. cerevisiae deletion strains, locus YOL006C, strain TOP1, active compounds read low 0.98 | S. cerevisiae deletion strains, locus YOL012C, strain htz1 1.06 | S. cerevisiae deletion strains, locus YOL147C, strain pex11, active compounds read low 0.989 | S. cerevisiae deletion strains, locus YOR001W, strain rrp6, active compounds read low 0.938 | S. cerevisiae deletion strains, locus YOR061W, strain CKA2, active compounds read low 0.987 | S. cerevisiae deletion strains, locus YOR069W, strain VPS5, active compounds read low 0.989 | S. cerevisiae deletion strains, locus YOR070C, strain gyp1, active compounds read low 0.986 | S. cerevisiae deletion strains, locus YOR080W, strain dia2, active compounds read low 0.965 | S. cerevisiae deletion strains, locus YOR083W, strain WHI5, active compounds read low 0.956 | S. cerevisiae deletion strains, locus YOR106W, strain vam3, active compounds read low 0.929 | S. cerevisiae deletion strains, locus YOR136W, strain idh2, active compounds read low 0.979 | S. cerevisiae deletion strains, locus YOR144C, strain elg1, active compounds read low 0.994 | S. cerevisiae deletion strains, locus YOR184W, strain ser1, active compounds read low 0.984 | S. cerevisiae deletion strains, locus YOR231W, strain MKK1, active compounds read low 0.976 | S. cerevisiae deletion strains, locus YOR265W, strain rbl2, active compounds read low 0.981 | S. cerevisiae deletion strains, locus YOR270C, strain vph1, active compounds read low 0.88 | S. cerevisiae deletion strains, locus YOR290C, strain snf2, active compounds read low 1.01 | S. cerevisiae deletion strains, locus YOR316C, strain cot1, active compounds read low 0.988 | S. cerevisiae deletion strains, locus YPL051W, strain arl3, active compounds read low 0.993 | S. cerevisiae deletion strains, locus YPL055C, strain LGE1, active compounds read low 0.975 | S. cerevisiae deletion strains, locus YPL078C, strain atp4, active compounds read low 0.927 | S. cerevisiae deletion strains, locus YPL106C, strain sse1, active compounds read low 1.01 | S. cerevisiae deletion strains, locus YPL240C, strain hsp82, active compounds read low 0.967 | S. cerevisiae deletion strains, locus YPL241C, strain CIN2, active compounds read low 1 | S. cerevisiae deletion strains, locus YPL256C, strain CLN2, active compounds read low 0.973 | S. cerevisiae deletion strains, locus YPR119W, strain clb2, active compounds read low 0.993 | S. cerevisiae deletion strains, locus YPR141C, strain kar3, active compounds read low 0.968 | S. cerevisiae deletion strains, locus YPR163C, strain tif3, active compounds read low 0.985 | S. cerevisiae deletion strains, locus YPR167C, strain met16, active compounds read low 0.984 | S. cerevisiae deletion strains, strain wtn01, active compounds read low 0.992 | S. cerevisiae strains, strain wild type, active compounds read low 0.985
